Screening results deposited in PubChem BioAssay by National Center for Advancing Translational Sciences (NCATS).
Most compounds without a hit are left out; they make up all but 21% or so of the library.
Shiga inhibitor – Shiga toxin inhibition | AID 2315 | inhibition, % at 38.7 µM | 9.2% of 290,000 active | Vero cells, Shiga toxin protein synthesis inhibition reporter; in the data active = inhibition mostly above about 28%, no sharp cut-off; inactive = mostly below about 43%; note: 0% is about no effect
Sm TGR block – blocks Schistosoma mansoni thioredoxin glutathione reductase. Potency, µM (highest dose often 114 µM), for the others: at the highest dose activity change, negative = inhibition, hits mostly inhibitors. purified TGR, DTNB reduction, TNB absorbance 405 nm. 3% of 360,000 active. Q962Y6; note: potency is the fitted concentration of half-maximal effect; % is set by controls: 0 for no effect and ±100 for the full control effect; nearly all actives have a fitted effect of over 60% in size
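Kinetic colorimetric format: TGR-catalysed, NADPH-driven DTNB reduction monitored via TNB absorbance. Enzyme dispensed at 20 nM; compound exposure 15 min at room temperature before reaction start.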
Pf growth 96h – P. falciparum growth inhibition at 96 hour, primary screen for plastid delayed-death inhibitors; P. falciparum luciferase reporter growth, 96 h; Potency, µM (top dose mostly 28.7 µM), for inactives: at the highest dose activity change, negative = inhibition, hits mostly inhibitors; 6.9% of 320,000 active; AID 504834; note: potency is the fitted concentration of half-maximal effect; % is set by controls: 0 for no effect and ±100 for the full control effect
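Delayed-death screen, second-generation endpoint: infected erythrocytes, 2% hematocrit, 0.05% parasitemia final; 96 hours at 37 C, 5% CO2; luciferase detection reagent; luminescence decrease equals reduced growth.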
CHX counter – counter-screen for Shiga toxin inhibitors: cycloheximide protein synthesis inhibition; cell reporter, cycloheximide protein synthesis inhibition counterscreen; max response, %; 12% of 300,000 active; AID 2314; in the data active = max response mostly above about 13%, no sharp cut-off; inactive = mostly below about 14%; note: read at 38.3 µM for the half of the compounds with a filed dose; 0% is about no effect
NS1 function inh – inhibitors of influenza NS1 protein function | Potency, µM (series often up to 46.1 µM), inactives show at the top dose activity, positive = more growth | 0.4% of 270,000 active; calls by dose curve; note: potency is the fitted concentration of half-maximal effect; actives are rising curves; nearly all actives have a fitted effect of over 50% in size
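Read-out: OD600 growth recovery of NS1-expressing budding yeast. Cells grown overnight at 30C in -URA glucose medium, washed, resuspended and diluted 1:100 in 2% galactose assay medium, pH 6.0. Same strain lacking NS1 served as positive control.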
Pf growth 48h – P. falciparum growth inhibition at 48 hours (one generation); P. falciparum luciferase growth in erythrocytes, 48 h; Potency, µM (top dose mostly 28.7 µM), inactives show top-dose activity change, negative = inhibition, most hits filed as inhibitors; 5.9% of 310,000 active; AID 504832; note: potency is the fitted concentration of half-maximal effect; % is set by controls: 0 for no effect and ±100 for the full control effect
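Firefly luciferase activity from engineered P. falciparum reports growth; inhibitors lower the luminescent signal. Cultures contained 2% hematocrit erythrocytes at 0.1% final parasitemia.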
Active calls of the source: *. Unless noted, calls come from the whole dose curve; as a rule, active = well fitted curve in the direction sought with a large enough effect; inconclusive = small, poorly fitted or top-dose-only effect, or another doubt; inactive = no such curve, though single readings can be large; an effect the other way counts as inactive or inconclusive.

Screening COc1cccc(NC(=O)COC(=O)CCCC2=NS(=O)(=O)c3ccccc3N2)c1 returned Shiga inhibitor -7, Sm TGR block 5%, Pf growth 96h inconclusive, CHX counter -1, NS1 function inh -8% and Pf growth 48h -5%.
O=c1c2ccccc2nc(SCc2cn3ccsc3n2)n1-c1ccccc1 was read as Shiga inhibitor -4, Sm TGR block -13%, CHX counter 0, NS1 function inh -34% and Pf growth 48h inconclusive.
`O=C(Cn1c(=O)n(Cc2ccco2)c(=O)c2oc3ccccc3c21)Nc1ccc(F)cc1F` gave Sm TGR block -11%.
CC(C)Cc1ccc(/C=C/C(=O)N2CCCCC2)cc1 was read as Shiga inhibitor 67*, Sm TGR block 1%, Pf growth 96h 165%, CHX counter 43* and Pf growth 48h 195%.
Screening Cc1ccc(C)c(NC(=O)C(OC(=O)c2ccc(CO)cc2)c2ccccc2)c1 (stereo unspecified) returned Sm TGR block 5%, Pf growth 96h inconclusive and Pf growth 48h inconclusive.
Screening COc1cc([N+](=O)[O-])ccc1NC(=O)c1cccc(NC(=O)C(C)C)c1 returned Shiga inhibitor 11, Sm TGR block 1%, Pf growth 96h 50%, CHX counter 2 and Pf growth 48h 4%.
`O=C(NC(=S)Nc1ccccn1)c1ccccc1` gave Shiga inhibitor 68*, Sm TGR block 55%, Pf growth 96h -7%, CHX counter 40*, NS1 function inh -38% and Pf growth 48h 285%.
O=C(CSc1oc(-c2ccco2)nc1S(=O)(=O)c1ccc(Cl)cc1)NCC1CCCO1 (stereo unspecified) was read as Shiga inhibitor -15, Sm TGR block 50µM*, Pf growth 96h inconclusive, CHX counter -4 and NS1 function inh -7%.
Screening Cc1csc(NC(=O)c2c(-c3c(F)cccc3Cl)noc2C)n1 returned Sm TGR block -7%, Pf growth 96h inconclusive and Pf growth 48h 12µM*.
Screening CCCCOC(=O)c1ccc(NC(=O)/C=C/c2cccs2)cc1 returned Shiga inhibitor 53*, Sm TGR block 1%, Pf growth 96h -12%, CHX counter 41*, NS1 function inh -56% and Pf growth 48h 20%.
NC1=NC(=O)/C(=C\c2cccs2)S1 was read as Shiga inhibitor -1, Sm TGR block 9%, Pf growth 96h 4%, CHX counter 11, NS1 function inh 9% and Pf growth 48h 12%.
For Clc1ccccc1CSc1ncn(-c2ccccc2)n1 the results were Shiga inhibitor 70*, Sm TGR block 6%, Pf growth 96h 360%, CHX counter 42*, NS1 function inh -9% and Pf growth 48h 313%.
`COc1cc(C(=O)N(Cc2ccccc2)c2cccc(C)c2)ccc1OC(F)F` gave Shiga inhibitor -4, Sm TGR block -9%, Pf growth 96h 13µM*, CHX counter 7, NS1 function inh -34% and Pf growth 48h inconclusive.
For Nc1c(C(=O)c2ccccc2)sc2c1c(=O)[nH]c(=O)n2-c1ccccc1 the results were Shiga inhibitor -4, Sm TGR block -5%, Pf growth 96h -2%, CHX counter 12, NS1 function inh 0% and Pf growth 48h -15%.
`Cc1ccc2c(COC(=O)c3ccccc3Cl)cc(=O)oc2c1` gave Shiga inhibitor 59*, Sm TGR block -28%, Pf growth 96h 39%, CHX counter 42*, NS1 function inh -7% and Pf growth 48h 214%.
`CCN=C(N)CSS(=O)(=O)O` gave NS1 function inh -2%.
`COc1cc2c(cc1OC)C(c1cccc([N+](=O)[O-])c1)NC(=O)C2` (stereo unspecified) gave Shiga inhibitor -21, Sm TGR block -22%, Pf growth 96h 6.6µM*, CHX counter 7, NS1 function inh -2% and Pf growth 48h 4%.
Screening COc1ccc(CC(=O)OCC(=O)c2c[nH]c3ccccc23)cc1 returned Sm TGR block -6%, Pf growth 96h -112% and Pf growth 48h 8.3µM*.
CN(C)S(=O)(=O)c1cccc(C(=O)C2=C3SC=C(c4ccccc4)N3CC2)c1 was read as Shiga inhibitor 12, Sm TGR block 4.5µM*, Pf growth 96h 3.3µM*, CHX counter 3, NS1 function inh -5% and Pf growth 48h -19%.
Screening COc1ccccc1CNC(=O)c1ccc2c(c1)N(Cc1c(F)cccc1Cl)C(=O)CS2 returned Sm TGR block 2%.
Screening O=C(CCN1CCCCC1)N/N=C/c1c[nH]c2ccccc12 returned Shiga inhibitor 29, Sm TGR block -1%, Pf growth 96h 17%, CHX counter 2, NS1 function inh 7% and Pf growth 48h 6%.
Screening CCOc1cc(-c2nnc(SCC(=O)Nc3ccc(F)c(F)c3)nc2-c2ccc(OC)c(OCC)c2)ccc1OC returned Sm TGR block -17%.
CCc1ccc(NC(=S)/N=C(\N)Nc2nc(C)c3cc(CC)ccc3n2)cc1 was read as Shiga inhibitor -3, Sm TGR block 7%, Pf growth 96h inconclusive, CHX counter 9, NS1 function inh 18% and Pf growth 48h inconclusive.
Screening Cc1ccc(C(=O)N/C(=C/C=C\c2ccccc2)C(=O)NCc2ccco2)cc1 returned Shiga inhibitor 35, Sm TGR block inconclusive, Pf growth 96h 0%, CHX counter 17*, NS1 function inh inconclusive and Pf growth 48h -20%.
`Oc1ccccc1-c1cncn1Cc1ccccc1` gave Shiga inhibitor -3, Sm TGR block -1%, Pf growth 96h 15µM*, CHX counter -3 and NS1 function inh -1%.
Cc1ccccc1-c1nc(CS(=O)(=O)CC(=O)NCC(C)c2ccccc2)c(C)o1 (stereo unspecified) was read as Sm TGR block -14%.
CC(=O)c1ccc(-c2nnc(CCC(=O)N3CCCC(C(=O)CC(C)C)C3)o2)s1 (stereo unspecified) was read as Shiga inhibitor 80*, Sm TGR block inconclusive, Pf growth 96h 18%, CHX counter 34*, NS1 function inh 5% and Pf growth 48h -16%.
`Cc1cc(C)nc(NC(=O)c2ccc(Br)s2)n1` gave Sm TGR block -3%, Pf growth 96h 31%, CHX counter 1, NS1 function inh -5% and Pf growth 48h 43%.
Screening Cc1nc(Nc2nc(-c3ccccc3)cc(=O)[nH]2)nc2ccccc12 returned NS1 function inh -33%.
CC(C)COc1ccc(-c2nnc(-c3ccncc3)o2)cc1 was read as Shiga inhibitor 111*, Sm TGR block 1%, Pf growth 96h 20%, CHX counter 38*, NS1 function inh -4% and Pf growth 48h 110%.
Screening O=S(=O)(c1cccc(F)c1)N1CCC(Oc2ccc(-n3cnnn3)cc2)CC1 returned Sm TGR block 7%.
